Assay results taken from PubChem BioAssay (NCI).
This is part of a sample that, as a whole, favours compounds with a hit. Of some 83,000 tested, about 20% had one in any assay.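 Treatment: one concentration, 48 hours, 96-well format. Scoring: percent growth, with anything below 10 considered active.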 Active and inactive are the calls of the source.

Key:
Assay in all cases: NCI-60 one-dose screen, 48 h (100 = growth as untreated, 0 = no growth, -100 = all killed)
NCI-H23 lung = conditions: 10 µM unless noted
NCI-H226 lung = conditions: 10 µM unless noted
NCI-H322M lung = conditions: 10 µM unless noted
HOP-62 NSCLC = conditions: 10 µM unless noted
NCI-H460 lung = conditions: 10 µM unless noted
HOP-92 NSCLC = conditions: 10 µM unless noted
NCI-H522 lung = conditions: 10 µM
786-0 renal = conditions: 10 µM unless noted
COLO 205 colon = conditions: 10 µM unless noted

Measured: growth

CC[n+]1c(/C=C/c2ccc(N3CCCC3)cc2)cccc1/C=C/c1ccc(N2CCCC2)cc1
active: NCI-H23 lung -67.9% | NCI-H226 lung -65.7% | NCI-H322M lung -86.7% | HOP-62 NSCLC -54.4% | NCI-H460 lung -84.3% | HOP-92 NSCLC -73.3% | NCI-H522 lung -83.2% | 786-0 renal -82.3%

COCCCNS(=O)(=O)c1ncnc2nc[nH]c12
inactive: NCI-H23 lung 96.4% | NCI-H226 lung 134% | NCI-H322M lung 119% | HOP-62 NSCLC 93.4% | NCI-H460 lung 105% | HOP-92 NSCLC 120% | NCI-H522 lung 119% | 786-0 renal 98.9% | COLO 205 colon 112%

C[C@H]1c2cccc(O)c2C(O)=C2C(=O)[C@]3(O)C(O)=C(C(N)=O)C(=O)[C@@H](N(C)C)[C@@H]3[C@@H](O)[C@@H]21
inactive: NCI-H23 lung 41.5% | NCI-H226 lung 69.2% | NCI-H322M lung 44.2% | HOP-62 NSCLC 51.8% | NCI-H460 lung 35.9% | HOP-92 NSCLC 24.3% | NCI-H522 lung 45.4% | 786-0 renal 50.7% | COLO 205 colon 67.8%

CCN(Cc1cccc(S(=O)(=O)[O-])c1)c1ccc(C(=C2C=CC(=[N+](CC)Cc3cccc(S(=O)(=O)O)c3)C=C2)c2ccccc2S(=O)(=O)O)cc1
inactive: NCI-H23 lung 97.3% | NCI-H226 lung 93.8% | NCI-H322M lung 98.1% | HOP-62 NSCLC 99.3% | NCI-H460 lung 107% | HOP-92 NSCLC 87.3% | NCI-H522 lung 99.4% | 786-0 renal 92.7% | COLO 205 colon 107%

CC(=O)O[C@H]1CC[C@@]2(C)C(=CC[C@@H]3[C@@H]2CC[C@]2(C)C(c4cccnc4)=CC[C@@H]32)C1
inactive: NCI-H23 lung 66.6% | NCI-H226 lung 64.1% | NCI-H322M lung 95.6% | HOP-62 NSCLC 75.7% | NCI-H460 lung 68.2% | HOP-92 NSCLC 79.4% | NCI-H522 lung 38.3% | 786-0 renal 13.6% | COLO 205 colon 81.8%

COc1ccc(Cl)cc1Nc1nc(C(F)(F)F)ccc1C(=O)N/N=C/c1c(Cl)cccc1Cl
inactive: NCI-H23 lung 74.1% | NCI-H226 lung 59.6% | NCI-H322M lung 44.7% | HOP-62 NSCLC 58.5% | NCI-H460 lung 41.6% | HOP-92 NSCLC 70.9% | NCI-H522 lung 39.2% | 786-0 renal 43.7% | COLO 205 colon 35.9%

O=C(/C=C/c1ccc([N+](=O)[O-])cc1)c1ccc2c3c(cccc13)CC2
inactive: NCI-H23 lung 67.9% | NCI-H226 lung 66.9% | NCI-H322M lung 78.4% | HOP-62 NSCLC 53.9% | NCI-H460 lung 38.4% | HOP-92 NSCLC 55% | NCI-H522 lung 70.4% | 786-0 renal 83.9% | COLO 205 colon 49%

O=[N+]([O-])c1ccc2[nH]cc(-c3c4ccccc4cc4[nH]c5ccc([N+](=O)[O-])cc5c34)c2c1
active: NCI-H460 lung 4.24% | 786-0 renal 1.4%
inactive: NCI-H23 lung 33.1% | NCI-H226 lung 39.5% | NCI-H322M lung 47.3% | HOP-62 NSCLC 48.5% | HOP-92 NSCLC 44.7% | NCI-H522 lung 11.3% | COLO 205 colon 14%

C1CCC(C(CC2CCCCN2)C2CCCCC2)CC1 (centres undefined)
inactive: NCI-H226 lung 28% | NCI-H322M lung 49.8%
active: NCI-H23 lung 9.26% | HOP-62 NSCLC -81.6% | NCI-H460 lung -84.3% | HOP-92 NSCLC -2.64% | NCI-H522 lung -16.8% | 786-0 renal -86.7%

COc1cccc(C2=NN(C(C)=O)C(c3cc(OC)c(OC)c(OC)c3)C2)c1 (centres undefined)
inactive: NCI-H23 lung 52% | NCI-H226 lung 90.1% | NCI-H322M lung 77% | HOP-62 NSCLC 31.5% | 786-0 renal 30% | COLO 205 colon 22.2%
active: NCI-H460 lung -0.923% | HOP-92 NSCLC -0.613% | NCI-H522 lung -38%

CN[C@@H]1C(OC2[C@H](O[C@H]3[C@H](O)[C@@H](O)[C@H](N=C(N)N)[C@@H](O)[C@@H]3N=C(N)N)OC(C)[C@]2(O)CO)OC(CO)C(O)C1O (some centres undefined)
inactive: NCI-H23 lung 103% | NCI-H226 lung 108% | NCI-H322M lung 111% | HOP-62 NSCLC 107% | NCI-H460 lung 113% | HOP-92 NSCLC 118% | NCI-H522 lung 112% | 786-0 renal 106% | COLO 205 colon 109%

O=Cc1ccccc1C(=O)O
inactive: NCI-H23 lung 100% | NCI-H226 lung 100% | NCI-H322M lung 96.7% | HOP-62 NSCLC 96.7% | NCI-H460 lung 99.5% | HOP-92 NSCLC 101% | NCI-H522 lung 96.7% | 786-0 renal 97.4% | COLO 205 colon 112%

c1ccc(N2c3nc4ccccc4cc3Sc3cc4ccccc4nc32)nc1
inactive: NCI-H23 lung 93.7% | NCI-H226 lung 84.9% | NCI-H322M lung 83.6% | HOP-62 NSCLC 90.8% | NCI-H460 lung 111% | HOP-92 NSCLC 39% | NCI-H522 lung 98.1% | 786-0 renal 92.9% | COLO 205 colon 141%

O=C(Nc1nc(-c2ccc(Cl)cc2)cs1)c1cc(-c2ccc(Br)cc2)nc2ccc(Cl)cc12
active: HOP-92 NSCLC 5.28%
inactive: NCI-H23 lung 33.5% | NCI-H226 lung 71.2% | NCI-H322M lung 92.1% | HOP-62 NSCLC 37.2% | NCI-H460 lung 108% | NCI-H522 lung 75.3% | 786-0 renal 43% | COLO 205 colon 89.1%

O=C(/C=C/c1cccc(O)c1)c1cccc(-n2cc(-c3ccccc3)[nH]c2=O)c1
inactive: NCI-H23 lung 14.4% | NCI-H322M lung 21.4% | HOP-62 NSCLC 16.9% | NCI-H460 lung 34.8% | HOP-92 NSCLC 26.7% | COLO 205 colon 83.8%
active: NCI-H226 lung 3.79% | NCI-H522 lung -21.8% | 786-0 renal -59.7%

CC(C)Sc1nc(-c2ccc(Br)cc2)c(C#N)c(N2CCCCC2)n1
inactive: NCI-H23 lung 110% | NCI-H226 lung 100% | NCI-H322M lung 93.7% | HOP-62 NSCLC 115% | NCI-H460 lung 104% | HOP-92 NSCLC 105% | NCI-H522 lung 99.3% | 786-0 renal 82.7% | COLO 205 colon 135%

O=[N+]([O-])c1cc([N+](=O)[O-])c(N2CCCC2)cc1NN=C(c1ccc(O)cc1)c1ccc(O)cc1
inactive: NCI-H226 lung 94.8% | NCI-H322M lung 91.7% | HOP-62 NSCLC 23.3% | HOP-92 NSCLC 87.7% | COLO 205 colon 30.6%
active: NCI-H23 lung 9.44% | NCI-H460 lung 9.13% | NCI-H522 lung -42% | 786-0 renal 0.661%

O=C(CNc1ccc2c(c1)C(=O)c1ccccc1C2=O)Nc1ccc2c(c1)C(=O)c1ccccc1C2=O
active: NCI-H23 lung -70.5% | NCI-H226 lung -62% | NCI-H322M lung -95.2% | HOP-62 NSCLC -86.5% | NCI-H460 lung -71.6% | HOP-92 NSCLC -65.7% | NCI-H522 lung -96.2% | 786-0 renal -90.3% | COLO 205 colon -89%

C/C=C(/C(=C/C)c1ccc(O)cc1)c1ccc(O)cc1
inactive: NCI-H23 lung 48% | NCI-H226 lung 69.9% | NCI-H322M lung 27.4% | HOP-62 NSCLC 36% | NCI-H460 lung 20.2% | HOP-92 NSCLC 58.5% | NCI-H522 lung 55.3% | 786-0 renal 39.3% | COLO 205 colon 73.9%

C=C(CN1CCc2c([nH]c3ccccc23)C1)c1ccc(C(=O)Nc2ccon2)cc1
active: NCI-H522 lung -15%
inactive: NCI-H23 lung 85.9% | NCI-H226 lung 92.7% | NCI-H322M lung 125% | HOP-62 NSCLC 88.2% | NCI-H460 lung 101% | HOP-92 NSCLC 31.5% | 786-0 renal 96% | COLO 205 colon 83.6%

O=C(c1ccc(Cl)cc1)c1ccc(Cl)cc1
inactive: NCI-H23 lung 104% | NCI-H226 lung 100% | NCI-H322M lung 115% | HOP-62 NSCLC 98.8% | NCI-H460 lung 107% | HOP-92 NSCLC 101% | NCI-H522 lung 85.2% | 786-0 renal 114% | COLO 205 colon 117%

CCSc1nc(-c2ccc(F)cc2)c(C#N)c(=O)[nH]1
inactive: NCI-H23 lung 95.2% | NCI-H226 lung 98.7% | NCI-H322M lung 101% | HOP-62 NSCLC 110% | NCI-H460 lung 108% | HOP-92 NSCLC 131% | NCI-H522 lung 96.8% | 786-0 renal 108% | COLO 205 colon 126%

O=C(O)CCC(=O)OC[C@@H](NC(=O)C(Cl)Cl)[C@H](O)c1ccc([N+](=O)[O-])cc1
inactive: NCI-H23 lung 98.4% | NCI-H226 lung 89.3% | NCI-H322M lung 99.5% | HOP-62 NSCLC 98.5% | NCI-H460 lung 111% | HOP-92 NSCLC 86.7% | NCI-H522 lung 91.7% | 786-0 renal 93.7% | COLO 205 colon 99.4%

COc1ccc(C(=O)COc2cccc(/C=C3\CSc4ccc(Cl)cc4C3=O)c2)cc1
inactive: NCI-H23 lung 87.1% | NCI-H226 lung 75.1% | NCI-H322M lung 93.5% | HOP-62 NSCLC 95.8% | NCI-H460 lung 101% | HOP-92 NSCLC 68% | NCI-H522 lung 61.7% | 786-0 renal 97.3% | COLO 205 colon 123%

CCCCCCCCCCN1CCC(N2CCCCC2)CC1
inactive: NCI-H23 lung 38% | NCI-H226 lung 69.5% | NCI-H322M lung 88%
active: HOP-62 NSCLC -64.7% | NCI-H460 lung -37.9% | HOP-92 NSCLC -12.4% | NCI-H522 lung -59.7% | 786-0 renal -93.1% | COLO 205 colon -85.7%

C[C@]12CC[C@H](O)CC1=CC[C@@H]1[C@@H]2CC[C@]2(C)C(c3cccnc3)=CC[C@@H]12
inactive: NCI-H23 lung 68.3% | NCI-H226 lung 58.5% | NCI-H322M lung 84.1% | HOP-62 NSCLC 81.1% | NCI-H460 lung 66.5% | HOP-92 NSCLC 72.3% | NCI-H522 lung 35.7% | 786-0 renal 36.9% | COLO 205 colon 95.1%

NS(=O)(=O)c1cc2c(cc1Cl)NC=NS2(=O)=O
inactive: NCI-H23 lung 109% | NCI-H226 lung 99% | NCI-H322M lung 98.5% | HOP-62 NSCLC 98.5% | NCI-H460 lung 110% | HOP-92 NSCLC 106% | NCI-H522 lung 91.4% | 786-0 renal 98.9% | COLO 205 colon 110%

Cc1c2oc3c(C)ccc(C(=O)OC(C)C4NC(=O)C(C(C)C)N(C)C(=O)CN(C)C(=O)C5CCCN5C(=O)C(C(C)C)NC4=O)c3nc-2c(C(=O)OC(C)C2NC(=O)C(C(C)C)N(C)C(=O)CN(C)C(=O)C3CCCN3C(=O)C(C(C)C)NC2=O)c(N)c1=O (centres undefined)
active: NCI-H23 lung -7.25% | NCI-H226 lung -40.7% | NCI-H322M lung 1.84% | HOP-62 NSCLC -20.4% | NCI-H460 lung 5.45% | HOP-92 NSCLC -15.7% | NCI-H522 lung -60.1% | 786-0 renal -11.9% | COLO 205 colon -63.8%

Cc1onc(-c2ccccc2Cl)c1C(=O)N[C@@H]1C(=O)N2[C@@H]1SC(C)(C)[C@@H]2C(=O)O
inactive: NCI-H23 lung 112% | NCI-H226 lung 99.2% | NCI-H322M lung 104% | HOP-62 NSCLC 97.1% | NCI-H460 lung 112% | HOP-92 NSCLC 110% | NCI-H522 lung 96.1% | 786-0 renal 99% | COLO 205 colon 109%
